In all, about 68,000 sequences were measured (“fluorescence intensity (a.u.)”: median about 9,100, highest 2% from about 16,000 on). What follows is part of a selection rich in the highest values, with near analogues and random picks from the rest.

OsWRKY34, sequence (Q0JBA9 entry or part of it): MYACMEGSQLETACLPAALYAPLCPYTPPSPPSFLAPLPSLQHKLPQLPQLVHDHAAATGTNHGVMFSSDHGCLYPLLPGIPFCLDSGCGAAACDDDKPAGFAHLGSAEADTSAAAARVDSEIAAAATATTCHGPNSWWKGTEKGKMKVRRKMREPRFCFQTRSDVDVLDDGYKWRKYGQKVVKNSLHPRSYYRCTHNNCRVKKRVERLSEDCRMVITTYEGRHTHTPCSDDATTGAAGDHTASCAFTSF

The assay addresses OsWRKY34 (Oryza sativa, UniProt Q0JBA9 1-250). The assay is described as follows: protein-binding microarray (RPBM); PBS, 2% BSA, 51.3 ng/ul salmon testes DNA, 50 uM zinc acetate, 200 nM TF, 25 C, 1 h; high values mean tight binding. Particulars: protein: recombinant; tags: N-terminal polyhistidine and DsRed monomer fusion (pET32a); label: CyDye5-dUTP incorporated in the synthesized complementary strand; 3' TTTTT single-stranded linker to array surface; dsDNA, one strand shown. In outline: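 The binding signal is fluorescence intensity per feature, in arbitrary units, read on an Axon 4000B scanner. Polyhistidine- and DsRed-tagged transcription factors (N-terminal fusions) from E. coli BL21-CodonPlus were purified on Ni–NTA and applied at 200 nM for 1 h at 25 °C to a double-stranded, BSA-blocked custom Agilent array in buffer with 50 µM zinc acetate.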
“ATCTGATTTTTATTTTCAGCATATGCATCGTTTTCATGTTCGGAGTCACCTAGTGCAG”: the binding signal is 10200 fluorescence intensity (a.u.).
For “CACACTATAGCTAGTACTAGTACTAGTACTACTTAAACTACGGAGTCACCTAGTGCAG” the value was 8120 fluorescence intensity (a.u.).
As for “TTCTTTTGTTGTCCAATTCATTTCCATTTCTTGCCGTTTTCGGAGTCACCTAGTGCAG”, the binding signal was 8320 fluorescence intensity (a.u.).
In the case of “ATCATCCATATCCAGCTATACTATACTACTCGATCCCTTCCGGAGTCACCTAGTGCAG” it was 10200 fluorescence intensity (a.u.); in that of “TGCTGTCGTATACTAGAAGCTGATGCTTTTCTTGCTTAGTCGGAGTCACCTAGTGCAG”, 8940 fluorescence intensity (a.u.); in that of “AGTTAAAACCGCTACTCCACTCCTCCCATTGCATAATTTTCGGAGTCACCTAGTGCAG”, 9400 fluorescence intensity (a.u.).
With “AGTAATTTGACTTTTTCCTTAATCAAACTTCTTTAAGTTTCGGAGTCACCTAGTGCAG”, the binding signal was 10600 fluorescence intensity (a.u.).
In the case of “GCAATTGTTCAATATTTTTTTGTGTGTATGTGTTTTTTTTCGGAGTCACCTAGTGCAG” it was 18200 fluorescence intensity (a.u.).
For “TATTTTTGACCAGAGGGAGGGTTTTTTTTTTTTTGAGAGACGGAGTCACCTAGTGCAG”, the binding signal was 10300 fluorescence intensity (a.u.).
For “CATCCCAATTTTCTGGCCACACTTGCATCCCTCTGCCGCCCGGAGTCACCTAGTGCAG” the value was 10800 fluorescence intensity (a.u.).
Regarding “TTTGTCACGCGAATACTGTATTGTAGGGTGGGGTTCACTGCGGAGTCACCTAGTGCAG”, the binding signal was 12100 fluorescence intensity (a.u.).
For “GAGAACCTAATTGTGAGGCTCCTAGTTACACGACAAATCACGGAGTCACCTAGTGCAG” the value was 56300 fluorescence intensity (a.u.); for “TACTCGTTTGGTTGTAATTTTTTTCCGCGTCTTTTCATCTCGGAGTCACCTAGTGCAG”, 11200 fluorescence intensity (a.u.); for “ACATCCATCCACTCAACCCATTCTACCGTATTAAGCCAATCGGAGTCACCTAGTGCAG”, 8192 fluorescence intensity (a.u.).
Take “TTCCAACTACCTAGCTCAGCTTAGTCTCTGGTTGACCATTCGGAGTCACCTAGTGCAG”: the binding signal was 8450 fluorescence intensity (a.u.).
“TCGCTGTGAGTGGAGGAGGAGGAGGAAGGGGAGGAGGATGCGGAGTCACCTAGTGCAG”: the binding signal is 8630 fluorescence intensity (a.u.).
“CGACGAGCGAGAGGTAGGTGAGAGAGAGACGGGCGGCGAACGGAGTCACCTAGTGCAG”: the binding signal was 65100 fluorescence intensity (a.u.).
As to “CTTTTTTGGGTGATTTTTTTTCACTTGGGGTGGGTGATAACGGAGTCACCTAGTGCAG”, the binding signal was 21800 fluorescence intensity (a.u.).
For “TAATTTTACTCGATACTCTATGTACCCCTGAAATTTCGCTCGGAGTCACCTAGTGCAG” the value was 9560 fluorescence intensity (a.u.); for “ATGTTCAGTAGTTAAAGAGGATACTGGCCACATGCTTGACCGGAGTCACCTAGTGCAG”, 8790 fluorescence intensity (a.u.).
In the case of “GCTCACCTAACCCATTCACGTGGCGCCAAACCCTCAGGGGCGGAGTCACCTAGTGCAG” it was 8250 fluorescence intensity (a.u.); in that of “GGAGGGTGGGGTAGGAGAGGATGCGGCGGGCGCCATGGCTCGGAGTCACCTAGTGCAG”, 8590 fluorescence intensity (a.u.).
For “GTCCCATCGTCTCTATTCGGGTCACCTTTGCACAACATGACGGAGTCACCTAGTGCAG” the value was 10500 fluorescence intensity (a.u.); for “ATGTAGATGTGGTCATGTGGGTGCTATCTGTGTGGGTGATCGGAGTCACCTAGTGCAG”, 9360 fluorescence intensity (a.u.); for “GGGTATAAAGTCACTCTATTCGTTCTCACCGTTTTTTCGGCGGAGTCACCTAGTGCAG”, 8150 fluorescence intensity (a.u.).
“AACAGGAGGAGGAGGAGGAGGAGGAGGAGGAGAGGTGGGGCGGAGTCACCTAGTGCAG”: the binding signal was 9280 fluorescence intensity (a.u.).
For “ATTGCCGTTTATATTTGGTCAAATTTAAACGTTTTCTTTTCGGAGTCACCTAGTGCAG”, the binding signal was 8020 fluorescence intensity (a.u.).
In the case of “AAACCTCCACCACCACCGCCACCACCGCCGCGCAAAACCCCGGAGTCACCTAGTGCAG” it was 8700 fluorescence intensity (a.u.); in that of “CGCCTCGCGGCAGGCAGCCGAGCTGTCTCCAACCGTGCCGCGGAGTCACCTAGTGCAG”, 37300 fluorescence intensity (a.u.).
Regarding “TGTTAGTATTAGGGTGCTTTTGGGTTTGGGGTTTCTGCCACGGAGTCACCTAGTGCAG”, the binding signal is 24200 fluorescence intensity (a.u.).
Consider “GGACGGAGGGGCGGGGTGCGACGCGGACGGCGGCGGCGGGCGGAGTCACCTAGTGCAG”, for which the binding signal is 13500 fluorescence intensity (a.u.).
In the case of “ACATAACACCACTTGATACTATTTCTCTTAATTAATTACTCGGAGTCACCTAGTGCAG” it was 9670 fluorescence intensity (a.u.); in that of “CGTTCATTCCGCATCCAATGGCAGCACTGGTTCCTAGCTTCGGAGTCACCTAGTGCAG”, 8110 fluorescence intensity (a.u.).
In the case of “ACAAATTCCTGACTTCACGGTTTTCTATTTGGTTGTAATACGGAGTCACCTAGTGCAG” it was 9590 fluorescence intensity (a.u.).
For “GGGTTACGGCTGCAAGCTTGTTCTCTCCAGATGGGGAGTTCGGAGTCACCTAGTGCAG” the value was 10400 fluorescence intensity (a.u.); for “CTCGAACCACTGACCATCCCGTCCACACTGCACCGCGCTACGGAGTCACCTAGTGCAG”, 8260 fluorescence intensity (a.u.).
Regarding “TAGTTGTCAGGTCGCTCCGCTTCATTCTGCTGTGCATTTTCGGAGTCACCTAGTGCAG”, the binding signal was 10100 fluorescence intensity (a.u.).
For “TCTCTTTTCTCATTTATTCACTTGCCACATCATTTTTCATCGGAGTCACCTAGTGCAG” the value was 8900 fluorescence intensity (a.u.); for “TGCAGATATTGGCATCGATTGCTCACTTCAGGTGATTTTTCGGAGTCACCTAGTGCAG”, 8060 fluorescence intensity (a.u.); for “GGTTCAAATTAACTTTTCAATCTTGGCTGTGTTTGGATCCCGGAGTCACCTAGTGCAG”, 9630 fluorescence intensity (a.u.).
For “GAGGAGGGACTCGGGGCGGGAGGAAGACGGCGAGGAGGGGCGGAGTCACCTAGTGCAG” the value was 16500 fluorescence intensity (a.u.).
In the case of “GCCTATTCTTTTCGCCACCGCTATCGCCACACATCACGGACGGAGTCACCTAGTGCAG” it was 17500 fluorescence intensity (a.u.); in that of “ACTCTTATTGTTCAAATGAAAATGCTAGGGGTATAACTGCCGGAGTCACCTAGTGCAG”, 8340 fluorescence intensity (a.u.).
Turning to “GCAGTTTAACTTTGACCAAAGTCAAAATATTTTATAATTTCGGAGTCACCTAGTGCAG”, the binding signal was 8930 fluorescence intensity (a.u.).
Take “CGCCCCTCCCCTTTGGCGCCGCCGCGCCTGCGTTGACCCTCGGAGTCACCTAGTGCAG”: the binding signal was 8230 fluorescence intensity (a.u.).
In the case of “GATTTGGTCTGGTTTGGTTGGAGGTTAGCTCGCCTCTGATCGGAGTCACCTAGTGCAG” it was 19400 fluorescence intensity (a.u.); in that of “CTCCCTCCATCCCAAAATGTTTGACGCCGTTGACTTTTTACGGAGTCACCTAGTGCAG”, 15900 fluorescence intensity (a.u.).
In the case of “ACTCTCTCCGTATTCGTATTTTAATGTATGACGCCGTTGACGGAGTCACCTAGTGCAG” it was 8550 fluorescence intensity (a.u.); in that of “CTCGCTCACTCGGTCAGCTGCACACACACTGCACTTCGGCCGGAGTCACCTAGTGCAG”, 9820 fluorescence intensity (a.u.).
In the case of “TGACAGTGTGATGTGCTTGTTCGCTCTGATTTGATTTTGGCGGAGTCACCTAGTGCAG” it was 8050 fluorescence intensity (a.u.).
Take “CGTCACTTTTTTTTCTCCCCTATTTCTTTTCTCCTTTTCTCGGAGTCACCTAGTGCAG”: the binding signal was 10900 fluorescence intensity (a.u.).
For “GTTTTGACTTTGGTCAAAGTCAAACTAATTCAAGTTAGACCGGAGTCACCTAGTGCAG” the value was 17600 fluorescence intensity (a.u.); for “CACGACCTTAAGCCTCATAATTTGGACAATCACAGCAACTCGGAGTCACCTAGTGCAG”, 9170 fluorescence intensity (a.u.).
Consider “AGGTGATGTTTGGGGTCGTTGGGTTGGTCCGCGTTCTTGCCGGAGTCACCTAGTGCAG”, for which the binding signal was 17400 fluorescence intensity (a.u.).
For “GGTGGGTTGGGCCGTGATTTGTATGGACTTTATTTGTAAGCGGAGTCACCTAGTGCAG” the value was 19000 fluorescence intensity (a.u.).

For the origin of these results see paper PMC7819943, “Rice protein-binding microarrays: a tool to detect cis-acting elements near promoter regions in rice”.
